The values that follow come from ChEMBL document CHEMBL1961873, “Compounds: GSK PKIS; Assays: Nanosyn kinase panel” (2012).

Test [1] concerns the target Serine/threonine-protein kinase 26 (Homo sapiens) (UniProt Q9P289). To be noted: at 1 µM.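 Also: mean inhibition of MST4 kinase activity, reported from the GSK PKIS inhibitor-set screening panel.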
The target of test [2] is Serine/threonine-protein kinase PAK 1 (Homo sapiens) (UniProt Q13153). Conditions: at 0.1 µM.
The target is the same in test [3]. To be noted: at 1 µM.
Test [4] has as its target Serine/threonine-protein kinase PAK 2 (Homo sapiens) (UniProt Q13177). Conditions: at 0.1 µM.
Test [5] shares this target. Conditions: at 1 µM.
Test [6] deals with Serine/threonine-protein kinase PAK 3 (Homo sapiens) (UniProt O75914). To be noted: at 0.1 µM.
Chain of Serine/threonine-protein kinase PAK 3 (Homo sapiens) (O75914 whole entry, looked up): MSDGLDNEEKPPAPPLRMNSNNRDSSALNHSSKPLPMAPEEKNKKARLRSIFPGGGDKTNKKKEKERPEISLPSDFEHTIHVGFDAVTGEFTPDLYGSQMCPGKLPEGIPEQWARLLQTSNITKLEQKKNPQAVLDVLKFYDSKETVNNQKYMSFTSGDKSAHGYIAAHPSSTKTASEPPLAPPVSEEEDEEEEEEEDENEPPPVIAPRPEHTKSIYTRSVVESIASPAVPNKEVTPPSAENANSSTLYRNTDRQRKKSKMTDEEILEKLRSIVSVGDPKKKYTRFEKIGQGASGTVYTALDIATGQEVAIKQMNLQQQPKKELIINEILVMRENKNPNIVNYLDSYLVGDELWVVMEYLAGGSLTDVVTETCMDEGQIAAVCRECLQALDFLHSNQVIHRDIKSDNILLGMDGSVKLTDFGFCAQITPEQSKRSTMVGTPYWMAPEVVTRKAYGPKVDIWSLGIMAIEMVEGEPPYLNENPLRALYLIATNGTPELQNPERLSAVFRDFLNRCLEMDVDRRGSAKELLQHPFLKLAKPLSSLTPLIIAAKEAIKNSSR
For test [7] the target is unchanged. Conditions: at 1 µM.
Test [8] has as its target Serine/threonine-protein kinase PAK 5 (Homo sapiens) (UniProt Q9P286). To be noted: at 0.1 µM.
For test [9] the target is unchanged. Conditions: at 1 µM.
In test [10] the target is Serine/threonine-protein kinase PAK 6 (Homo sapiens) (UniProt Q9NQU5). To be noted: at 0.1 µM.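 Also: mean PAK6 inhibition reported from the GSK PKIS screen.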
Chain of Serine/threonine-protein kinase PAK 6 (Homo sapiens) (Q9NQU5 whole entry, looked up): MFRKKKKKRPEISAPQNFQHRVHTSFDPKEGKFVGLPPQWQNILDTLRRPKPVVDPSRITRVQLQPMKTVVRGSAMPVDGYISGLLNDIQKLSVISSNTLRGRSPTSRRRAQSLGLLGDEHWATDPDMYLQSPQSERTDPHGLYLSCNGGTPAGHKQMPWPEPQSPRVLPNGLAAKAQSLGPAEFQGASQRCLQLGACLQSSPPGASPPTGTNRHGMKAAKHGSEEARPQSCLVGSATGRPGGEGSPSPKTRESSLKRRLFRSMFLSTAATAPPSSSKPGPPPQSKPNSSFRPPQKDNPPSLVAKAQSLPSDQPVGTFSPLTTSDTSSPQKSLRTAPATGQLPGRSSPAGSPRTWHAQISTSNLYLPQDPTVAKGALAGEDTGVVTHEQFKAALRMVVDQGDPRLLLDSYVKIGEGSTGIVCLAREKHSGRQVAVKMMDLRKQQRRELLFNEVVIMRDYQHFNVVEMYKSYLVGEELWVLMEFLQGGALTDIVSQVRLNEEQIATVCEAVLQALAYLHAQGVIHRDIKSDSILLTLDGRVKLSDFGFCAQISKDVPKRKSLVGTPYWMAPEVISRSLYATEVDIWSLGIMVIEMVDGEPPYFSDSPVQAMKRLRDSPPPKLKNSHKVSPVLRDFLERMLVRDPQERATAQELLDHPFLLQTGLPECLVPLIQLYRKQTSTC

The structures appear in SMILES notation.

Chain of Serine/threonine-protein kinase 26 (Homo sapiens) (Q9P289 2-416 limits assumed): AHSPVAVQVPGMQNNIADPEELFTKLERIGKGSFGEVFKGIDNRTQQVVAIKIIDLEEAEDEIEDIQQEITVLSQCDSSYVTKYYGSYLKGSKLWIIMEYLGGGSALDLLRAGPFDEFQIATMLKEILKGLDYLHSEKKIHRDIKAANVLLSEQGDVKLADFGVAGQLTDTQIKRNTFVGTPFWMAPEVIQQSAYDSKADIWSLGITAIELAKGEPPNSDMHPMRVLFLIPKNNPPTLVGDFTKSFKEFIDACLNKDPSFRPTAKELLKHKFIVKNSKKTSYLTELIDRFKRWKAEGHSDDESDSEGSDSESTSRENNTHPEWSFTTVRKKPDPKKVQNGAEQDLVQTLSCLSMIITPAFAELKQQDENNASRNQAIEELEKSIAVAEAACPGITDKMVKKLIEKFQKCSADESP
Chain of Serine/threonine-protein kinase PAK 2 (Homo sapiens) (Q13177 whole entry): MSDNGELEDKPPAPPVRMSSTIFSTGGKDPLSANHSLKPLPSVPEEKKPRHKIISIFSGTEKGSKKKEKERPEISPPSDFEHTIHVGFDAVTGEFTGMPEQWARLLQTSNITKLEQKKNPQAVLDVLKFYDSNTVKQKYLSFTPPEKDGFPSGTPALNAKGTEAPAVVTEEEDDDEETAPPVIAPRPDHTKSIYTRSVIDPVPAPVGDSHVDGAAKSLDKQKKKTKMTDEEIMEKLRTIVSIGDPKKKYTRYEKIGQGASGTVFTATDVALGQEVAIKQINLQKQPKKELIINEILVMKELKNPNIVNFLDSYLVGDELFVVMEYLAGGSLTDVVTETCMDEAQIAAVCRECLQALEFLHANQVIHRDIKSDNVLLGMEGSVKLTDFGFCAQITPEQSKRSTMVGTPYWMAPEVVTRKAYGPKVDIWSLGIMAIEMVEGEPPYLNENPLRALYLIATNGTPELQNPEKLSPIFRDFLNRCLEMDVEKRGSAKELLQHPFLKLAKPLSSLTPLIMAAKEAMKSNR
Chain of Serine/threonine-protein kinase PAK 5 (Homo sapiens) (Q9P286 whole entry, looked up): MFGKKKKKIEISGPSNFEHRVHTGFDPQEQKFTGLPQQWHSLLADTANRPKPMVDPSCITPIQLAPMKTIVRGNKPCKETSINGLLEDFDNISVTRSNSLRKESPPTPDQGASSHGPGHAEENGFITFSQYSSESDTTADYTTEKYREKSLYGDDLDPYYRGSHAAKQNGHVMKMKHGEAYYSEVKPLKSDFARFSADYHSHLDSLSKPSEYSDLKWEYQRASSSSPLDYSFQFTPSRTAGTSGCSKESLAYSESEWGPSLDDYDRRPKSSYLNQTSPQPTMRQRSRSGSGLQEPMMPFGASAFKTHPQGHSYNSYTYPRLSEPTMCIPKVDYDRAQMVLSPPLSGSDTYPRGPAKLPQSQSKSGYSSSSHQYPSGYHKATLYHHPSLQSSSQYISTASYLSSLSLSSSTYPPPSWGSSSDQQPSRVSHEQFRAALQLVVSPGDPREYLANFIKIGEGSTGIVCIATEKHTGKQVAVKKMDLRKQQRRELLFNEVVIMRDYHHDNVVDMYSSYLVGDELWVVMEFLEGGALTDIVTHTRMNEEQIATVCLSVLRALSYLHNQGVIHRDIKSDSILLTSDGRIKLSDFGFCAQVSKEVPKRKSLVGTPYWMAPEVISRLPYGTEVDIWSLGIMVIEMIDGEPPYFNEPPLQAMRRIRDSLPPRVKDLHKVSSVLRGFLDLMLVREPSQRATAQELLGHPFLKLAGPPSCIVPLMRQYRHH
Chain of Serine/threonine-protein kinase PAK 1 (Homo sapiens) (Q13153 whole entry): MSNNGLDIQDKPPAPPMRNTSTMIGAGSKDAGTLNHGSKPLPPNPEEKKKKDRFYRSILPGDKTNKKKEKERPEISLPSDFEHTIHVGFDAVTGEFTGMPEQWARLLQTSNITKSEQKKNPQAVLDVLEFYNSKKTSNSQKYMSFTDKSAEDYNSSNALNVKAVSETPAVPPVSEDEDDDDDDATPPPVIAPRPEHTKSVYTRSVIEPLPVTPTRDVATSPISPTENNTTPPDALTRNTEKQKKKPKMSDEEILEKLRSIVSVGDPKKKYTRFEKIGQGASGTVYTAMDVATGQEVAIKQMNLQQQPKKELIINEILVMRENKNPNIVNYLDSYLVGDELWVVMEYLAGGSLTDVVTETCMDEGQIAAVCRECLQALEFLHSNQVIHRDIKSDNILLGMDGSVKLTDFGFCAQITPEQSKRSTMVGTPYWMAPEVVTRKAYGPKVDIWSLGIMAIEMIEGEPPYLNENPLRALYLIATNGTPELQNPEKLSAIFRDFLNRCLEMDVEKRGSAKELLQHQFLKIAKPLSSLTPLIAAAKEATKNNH

Take `NC(=O)c1cccc(Nc2nccc(Nc3cccc4[nH]ncc34)n2)c1`: the inhibition (as a rule, the relative decrease from the control value, in per cent) in test [1] was 2.8%; in test [2], -5.7%; in test [3] it was -0.69%; in [4] it was -3.16%; in test [5] it was -0.55%; in test [6], -3.68%. The inhibition in test [7] is -3.07%; in [8] it was -1.09%; in [9] it was 13.4%; in [10], 3.11%.

On to `Cc1nnc(-c2ccc(C)c(-c3ccc(C(=O)Nc4cccc(C#N)c4)cc3)c2)o1`, for which the inhibition in [1] is -0.56%; in [2] it was 5.8%; in [3], 1.41%; in [4] it was 0.71%; in [5], 0.48%; in [6], 2.48%. Moreover, the inhibition in test [7] is 2.15%; in test [8], 0.22%; in test [9], -1.12%; in test [10], -9.89%.

`CC1=C(C(=O)Nc2ccc3[nH]ncc3c2)C(c2ccc3ccccc3c2)CC(=O)N1` (stereo not given): the inhibition in [1] is -3.47%; in test [2] it was 0.76%; in [3], 4.95%; in test [4], -0.2%; in test [5], 2.46%; in test [6], 2.14%. For the same compound, the inhibition was 0.85% in test [7], -1.65% in test [8], 3.39% in test [9] and -2.35% in test [10].

Turning to `O=C(Nc1n[nH]c2nc(-c3ccco3)c(Br)cc12)C1CC1`, the inhibition in test [1] was -2.34%; in test [2], 4.84%; in test [3], 6.66%; in test [4] it was 2.69%; in test [5] it was 3.61%; in test [6] it was 3.75%. Moreover, the inhibition in test [7] is 3.54%; in [8], -1.27%; in [9], -1.99%; in test [10] it was 0.11%.

With `CS(=O)(=O)CCNCc1ccc(-c2ccc3ncnc(Nc4ccc(OCc5ccccc5)c(Cl)c4)c3c2)o1`, the inhibition in test [1] was 0.42%; in [2] it was -1.29%; in test [3], 7.48%; in test [4] it was 0.77%; in [5], -0.12%; in test [6], -0.48%. The inhibition in [7] was -0.08%; in test [8], -6.06%; in test [9], -8.65%.

For the compound `COc1cc2c(cc1Nc1nc(N3CCc4ccccc43)c3cc[nH]c3n1)N(C(=O)CN(C)C)CC2`, the inhibition was found to be 4.16% in test [1]; 3.44% in [2]; 4.36% in test [3]; 0.89% in test [4]; 1.19% in test [5]; 1.31% in test [6]. Besides, the inhibition in test [7] is 2.24%; in test [8] it was 0.19%; in [9], -1.41%; in test [10], -3.46%.

Take `COc1ccc(-c2ccncc2)cc1C(N)=O`: the inhibition in test [1] was -5.1%; in test [2], 4.54%; in test [3] it was 10%; in test [4], 2.37%; in test [5], 3.02%; in test [6] it was 5.3%. Moreover, the inhibition in [7] was 10.3%; in test [8], 5.08%; in test [9], 8.05%; in [10], -8.8%.

Take `CS(=O)(=O)CCN(CC#N)Cc1ccc(-c2ccc3ncnc(Nc4ccc(OCc5cccc(F)c5)c(Cl)c4)c3c2)o1`: the inhibition in [1] amounted to 0.46%; in test [2], 1.88%; in test [3] it was 4.88%; in test [4], 0.62%; in [5], 0.16%; in test [6], 2.04%. For the same compound, the inhibition in test [7] is 4.29%; in [8] it was 0.28%; in test [9], -0.85%; in test [10], -6.8%.

In the case of `Cc1ccc(C(=O)NC2CCCCC2)cc1-c1ccc(C(=O)NCC2CC2)cc1`, the inhibition was -1.45% in test [1]; 6.65% in [2]; 4.6% in [3]; 2.09% in [4]; 1.97% in test [5]; 4.22% in test [6]. For the same compound, the inhibition in test [7] was 4.44%; in [8], 4.34%; in test [9], 13.6%; in [10] it was -2.81%.

As to `CCN1CCC(CC(=O)Nc2n[nH]c3nc(-c4cccs4)c(Br)cc23)CC1`, the inhibition in [1] was 12%; in [2] it was -4.19%; in [3] it was -3.71%; in [4], -2.22%; in test [5], -2.2%; in [6] it was -1.67%. In addition, the inhibition was -3.03% in test [7], 0.15% in test [8] and 16.4% in [9].

With `COc1ccc2cc(-c3c(-c4ccncc4)nc(-c4ccc([S+](C)[O-])cc4)n3C)ccc2c1` (stereo not given), the inhibition is -1.05% in test [1]; 4.83% in test [2]; 2.57% in test [3]; 1.33% in [4]; 1.31% in test [5]; 3.03% in test [6]. The inhibition in test [7] was 3.28%; in [8], -4.32%; in test [9] it was -3.64%; in test [10], -2.25%.

Regarding `CN1CCC(C(=O)Nc2n[nH]c3nnc(-c4ccccc4)cc23)CC1`, the inhibition in [1] was 1.63%; in [2], 10.6%; in test [3], 7.32%; in [4] it was 1.19%; in test [5], 2.25%; in test [6], 5.86%. Besides, the figures for the inhibition in [7], in test [8] and in test [9] were 6.46%, 3.31% and 6.52%, respectively.

For `COC(=O)Nc1nc2cc(Oc3cccc(NC(=O)Nc4cc(C(F)(F)F)ccc4F)c3)ccc2[nH]1`, the inhibition in [1] is 1.92%; in [2] it was 3.97%; in test [3], -1.03%; in test [4], -1.19%; in test [5], 0.23%; in [6], -1.11%. Moreover, the inhibition is -1.11% in test [7], 0.91% in test [8], -5.17% in [9] and 6.44% in test [10].

For the compound `N#Cc1c(NC(=O)c2cccc3ccccc23)sc2c1CCCC2`, the inhibition in test [1] amounted to 1.23%; in test [2], 5.02%; in [3], 3.74%; in [4], 0.12%; in test [5] it was 1.16%; in test [6], 2.52%. Besides, the inhibition in [7] is 3.41%; in [8] it was -2.18%; in test [9], -9.6%; in test [10] it was 7.76%.

In the case of `O=C1NC(=O)C(c2ccccc2Cl)=C1Nc1cccc(O)c1`, the inhibition in [1] turned out to be 2.65%; in test [2], 3.51%; in [3] it was 3.76%; in test [4], 1.94%; in test [5] it was 1.62%; in test [6] it was 2.51%. The inhibition was 3.3% in [7], 11.9% in test [8], -1.3% in [9] and -0.02% in test [10].

`CCn1c(-c2nonc2N)nc2c(N3CCCC3)nccc21`: the inhibition in test [1] was 0.92%; in test [2], 3.59%; in [3] it was -4.47%; in test [4], -2.37%; in test [5] it was -1.78%; in test [6] it was -2.72%. For the same compound, the inhibition in test [7] is -1.25%; in test [8], -6.88%; in test [10], 8.95%.

Consider `O=C1NC(=O)C(c2ccc(Cl)cc2)=C1Nc1ccc(Cl)c(C(=O)O)c1`, for which the inhibition in test [1] was -0.4%; in test [2], -2.53%; in test [3], 2.15%; in [4] it was -1.89%; in test [5], -1.88%; in test [6], -3.46%. In addition, the inhibition in test [7] was -2.5%; in test [8] it was 0.14%; in [9], 0.32%; in test [10], 13.1%.

As to `NS(=O)(=O)c1ccc(N/N=C2\C(=O)Nc3ccc(C(=O)NCCc4c[nH]cn4)cc32)cc1`, the inhibition in test [1] was 6.15%; in test [2], 3.1%; in [3], 7.85%; in [4] it was 1.34%; in test [5], 3.15%; in test [6] it was 4.63%. In addition, the inhibition in test [7] turned out to be 6.49%; in [8], 2.86%; in test [9] it was 3.33%; in test [10], 10.1%.

As for `Nc1nc(-c2ccc3c(c2)C(=Cc2cc(Br)c(O)c(Br)c2)C(=O)N3)cs1`, the inhibition in test [1] is 15.5%; in test [2] it was 2.87%; in test [3], -1.51%; in test [4], -2.22%; in test [5], -1.94%; in test [6] it was -4.94%. The inhibition was -1.99% in [7], -3.15% in test [9] and -5.26% in test [10].

`COc1cccc(-n2ncc3c(N/N=C/c4cccc(F)c4)ncnc32)c1`: the inhibition is 2.84% in [1]; 6.15% in test [2]; 6.44% in test [3]; 0.05% in test [4]; 0.67% in test [5]; 1.51% in [6]. The inhibition in [7] is 2.17%; in test [8], -1.62%; in [9], -8.07%; in test [10], 12.7%.
